Laboratory results reported in PubChem BioAssay.
Several values for one entry are separate records, joined by “and”; a condition that tells them apart may be missing. Equal entries are not always repeated. Activity calls are given as the source filed them.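 How the source made its calls, unless noted: active means thallium flux through the channel raised or lowered by more than 3 SD from vehicle-only wells, actives on both sides; inactive means the rest.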

What was measured:
[1] = system: Hepatitis C virus NS3 helicase; assay: blockers of NS3h binding to DNA – biochemical, fluorescence polarization, NIH Clinical Collection, primary screen (AID 743270; call rule not given here); conditions: NS3 helicase binding to Cy5-dT15 DNA, stronger effect = higher value, concentration not given here
[2] = target: Single-stranded DNA-binding protein (Escherichia coli (strain K12)) (UniProt P0AGE0); assay: SSB-ssDNA binding inhibitors – biochemical, fluorescence polarization, NIH Clinical Collection, counter-screen for HCV NS3 helicase inhibitor project (AID 743271; in the data active means inhibition above about 28%); conditions: E. coli SSB-DNA binding, stronger effect = higher value, concentration not given here
[3] = compounds distorting NS3 helicase fluorescence signal – biochemical, NIH Clinical Collection, artefact control for HCV NS3 helicase inhibitor project (AID 743272; call rule not given here;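 further: HCV NS3 helicase with a Cy5 labelled single stranded DNA probe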); conditions: fluorescence interference counterscreen, HCV NS3 helicase assay; stronger effect = lower value
[4] = Wnt pathway potentiators raising nuclear beta-catenin – imaging, WNT3A-conditioned medium, mouse C2C12, NPC library, primary screen (AID 1117326; in the data active means nuclear beta-catenin stimulation mostly above about 4.2%, no sharp cut-off; inactive means mostly below about 10%); conditions: stronger effect = higher value
[5] = stimulators of insulin release from INS-1E, primary screen, cell-based, 5 mM glucose, NPC library (AID 1117329;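 active means compound raises insulin release from rat beta cells at 5 mM glucose, no numeric limit stated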); conditions: rat INS-1E insulin secretion, at 10 µM, stronger effect = higher value
[6] = growth inhibition of GSK3B-pretreated HCT116 cells – cell-based, CellTiter-Glo, 0.2 to 20 µM (AID 1117336;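 active means compounds lowering colon cancer cell viability after pretreatment blocking the GSK3B kinase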); conditions: HCT116 viability after GSK3B inhibitor, at 20 µM, stronger effect = higher value
[7] = inhibition of endothelial tube formation, primary screen, imaging, VEGF stimulated, CD31 staining, tube area, NPC library (AID 1117340;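 active means compound that reduces growth-factor-driven endothelial tube area in a mixed cell culture, no cutoff stated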); conditions: VEGF-stimulated ADSC/ECFC co-culture, at 10 µM, stronger effect = higher value
[8] = GLP1 release stimulators, primary, NCI-H716, NPC library (AID 1117341;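 active means compound raises GLP1 secretion from the human gut endocrine cells, with no numeric limit stated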); conditions: NCI-H716 cells, at 10 µM, stronger effect = higher value
[9] = HCT116 colon cancer cell growth inhibition, primary screen, CellTiter-Glo luminescence, NPC library (AID 1117342;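 active means compounds that lower survival of HCT116 colon cancer cells in the luminescence readout, no numeric limit stated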); conditions: at 20 µM (top of the series)
[10] = reduced SW480 viability measured with CellTiter-Glo, NPC library, primary (AID 1117343;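 active means compounds that lower viability of the colon cancer cells in the luminescence readout, with no numeric limit stated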); conditions: CellTiter-Glo luminescence; at 20 µM (top of the series)
[11] = NPC library primary testing for decreased DLD-1 cell viability via CellTiter-Glo (AID 1117346;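 active means compounds that lower survival of DLD-1 colon cancer cells in the luminescence readout, no cutoff given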); conditions: DLD-1 viability, CellTiter-Glo luminescence; at 20 µM (top of the series)
[12] = target: 6-phosphogluconate dehydrogenase, decarboxylating (Homo sapiens) (UniProt P52209); assay: inhibition of human phosphogluconate dehydrogenase – biochemical, recombinant enzyme, NADPH absorbance, primary screen (AID 1159550;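 active means at least 20% inhibition of 6-phosphogluconate dehydrogenase activity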); conditions: recombinant 6PGD, NADPH absorbance 341 nm; at 10 µM; stronger effect = higher value
[13] = EMT-state selective cytotoxicity in co-culture – imaging, PC-3E GFP, TEM4-18 mCherry, primary screen (AID 1345086;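 active means compounds killing one labelled cell type while sparing the other, by normalised counts and ratio limits, not self-fluorescent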;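 on all read-outs here: cells exposed to compound for 72 h before imaging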;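 on red/green cell ratio (normalised): normalised mesenchymal count divided by normalised epithelial count so high means epithelial killing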); conditions: PC-3E GFP / TEM4-18 mCherry co-culture, imaging cell counts, at 1 µM; for red/green cell ratio (normalised): actives lie on both sides, counts scaled to control wells, 1 = unselective
[14] = MELAS cybrid and Rieske KO viability enhancers – cell-based, MELAS cybrids, Rieske KO mouse fibroblasts, CellTiter-Glo, primary screen (AID 1508586;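 active means mean z-score across replicates of 1.96 or higher in either the MELAS or the Rieske mutant cell line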;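 further: z relative to plate mean and SD of compound and empty wells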); conditions: low glucose
[15] = target: NAD(+) hydrolase SARM1 (Homo sapiens) (UniProt Q6SZW1); assay: blocking NAD cleavage by SARM1 SAM-TIR – cell lysate, NAD-Glo luminescence (AID 1508614;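 active means compound whose remaining NAD level is above about 45 nM, limit read from the data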); conditions: SAM-TIR HEK293T lysate NADase, at 1 µM, stronger effect = higher value
[16] = target: Mitogen-activated protein kinase 7 (Homo sapiens) (UniProt Q13164); assay: Gal4-ERK5 driven luciferase induction – cell-based, HTS, primary screen (AID 1508626;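 active means luciferase signal above three times the same-plate solvent-only control wells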;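 further: luciferase driven by Gal4-ERK5 fusion binding five Gal4 sites before minimal TATA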); conditions: HeLa Gal4-ERK5 transactivation, 18 h, at 5 µM, stronger effect = higher value
F380Y = assay: BK channel mutant inhibitors and activators – cell-based, U2OS BacMam, thallium flux, beta subunits, selectivity assay, profiling panel (AID 1259406); conditions: U2OS BacMam BK variants, at 30 µM;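 further: initial slope of Thallos dye fluorescence rise after thallium is added; log ratio against the mean of 0.3% DMSO vehicle wells on the same plate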
F380Y/beta2Delta = assay: as above; conditions: U2OS BacMam BK variants, at 30 µM
[17] = target: Calcium-activated potassium channel subunit alpha-1 (Homo sapiens) + Leucine-rich repeat-containing protein 26 (Homo sapiens) (UniProt Q12791+Q2I0M4); assay: as above; conditions: U2OS BacMam BK variants, F380Y/Slo1WT/gamma1, at 30 µM
[18] = viability loss with induced miR-34 in A549 – imaging, A549 dox-inducible miR-34, nuclei and caspase counts, primary screen (AID 1347080;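 active means compounds whose cell count with miR-34 switched on is under 0.7 times the count with it off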); conditions: A549 miR-34 inducible, Hoechst nuclei count, 48 h; stronger effect = lower value; cell number ratio, induced over uninduced
[19] = measured here: epithelial PC-3E GFP cell survival
[20] = measured here: mesenchymal TEM4-18 mCherry cell survival
[21] = MELAS cybrid survival, CellTiter-Glo 48 h, stronger effect = higher value
[22] = Rieske KO mouse fibroblast survival, CellTiter-Glo 72 h

Mitogen-activated protein kinase 7 (Homo sapiens), sequence (Q13164 whole entry, looked up, the tested form may be a part): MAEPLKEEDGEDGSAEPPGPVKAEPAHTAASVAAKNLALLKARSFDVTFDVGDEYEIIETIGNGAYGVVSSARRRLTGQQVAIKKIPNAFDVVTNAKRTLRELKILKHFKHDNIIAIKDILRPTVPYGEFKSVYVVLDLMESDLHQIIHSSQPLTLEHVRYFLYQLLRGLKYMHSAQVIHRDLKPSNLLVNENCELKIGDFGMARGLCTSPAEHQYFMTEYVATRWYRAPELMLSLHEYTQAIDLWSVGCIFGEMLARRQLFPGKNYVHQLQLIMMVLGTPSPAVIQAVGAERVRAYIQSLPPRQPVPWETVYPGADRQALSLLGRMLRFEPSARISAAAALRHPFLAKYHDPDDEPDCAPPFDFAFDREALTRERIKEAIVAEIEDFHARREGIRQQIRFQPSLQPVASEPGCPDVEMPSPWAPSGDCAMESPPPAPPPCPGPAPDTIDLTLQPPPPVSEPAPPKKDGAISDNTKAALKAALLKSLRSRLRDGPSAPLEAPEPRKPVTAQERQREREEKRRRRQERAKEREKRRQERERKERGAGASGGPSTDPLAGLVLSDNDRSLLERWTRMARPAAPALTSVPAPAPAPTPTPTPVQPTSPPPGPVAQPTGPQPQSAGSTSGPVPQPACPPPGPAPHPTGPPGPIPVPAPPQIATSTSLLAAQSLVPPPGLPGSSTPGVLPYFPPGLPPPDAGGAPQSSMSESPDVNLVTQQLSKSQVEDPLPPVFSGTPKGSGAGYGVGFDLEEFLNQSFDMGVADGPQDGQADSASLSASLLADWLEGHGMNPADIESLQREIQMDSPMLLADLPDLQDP
6-phosphogluconate dehydrogenase, decarboxylating (Homo sapiens), sequence (P52209 whole entry, looked up): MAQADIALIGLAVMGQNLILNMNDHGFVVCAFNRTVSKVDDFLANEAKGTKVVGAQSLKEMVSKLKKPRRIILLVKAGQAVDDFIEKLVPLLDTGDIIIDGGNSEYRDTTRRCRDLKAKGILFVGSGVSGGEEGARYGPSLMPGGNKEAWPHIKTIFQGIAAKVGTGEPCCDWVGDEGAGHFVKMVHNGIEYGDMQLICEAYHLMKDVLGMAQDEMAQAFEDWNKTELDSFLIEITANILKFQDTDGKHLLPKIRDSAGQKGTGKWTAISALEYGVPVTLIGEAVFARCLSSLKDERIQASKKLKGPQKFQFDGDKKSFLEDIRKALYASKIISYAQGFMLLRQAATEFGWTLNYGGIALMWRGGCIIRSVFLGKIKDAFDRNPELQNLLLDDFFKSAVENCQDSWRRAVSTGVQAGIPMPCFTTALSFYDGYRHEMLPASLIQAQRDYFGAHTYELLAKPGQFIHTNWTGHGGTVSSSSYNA
NAD(+) hydrolase SARM1 (Homo sapiens), sequence (Q6SZW1 whole entry, looked up, the tested form may be a part): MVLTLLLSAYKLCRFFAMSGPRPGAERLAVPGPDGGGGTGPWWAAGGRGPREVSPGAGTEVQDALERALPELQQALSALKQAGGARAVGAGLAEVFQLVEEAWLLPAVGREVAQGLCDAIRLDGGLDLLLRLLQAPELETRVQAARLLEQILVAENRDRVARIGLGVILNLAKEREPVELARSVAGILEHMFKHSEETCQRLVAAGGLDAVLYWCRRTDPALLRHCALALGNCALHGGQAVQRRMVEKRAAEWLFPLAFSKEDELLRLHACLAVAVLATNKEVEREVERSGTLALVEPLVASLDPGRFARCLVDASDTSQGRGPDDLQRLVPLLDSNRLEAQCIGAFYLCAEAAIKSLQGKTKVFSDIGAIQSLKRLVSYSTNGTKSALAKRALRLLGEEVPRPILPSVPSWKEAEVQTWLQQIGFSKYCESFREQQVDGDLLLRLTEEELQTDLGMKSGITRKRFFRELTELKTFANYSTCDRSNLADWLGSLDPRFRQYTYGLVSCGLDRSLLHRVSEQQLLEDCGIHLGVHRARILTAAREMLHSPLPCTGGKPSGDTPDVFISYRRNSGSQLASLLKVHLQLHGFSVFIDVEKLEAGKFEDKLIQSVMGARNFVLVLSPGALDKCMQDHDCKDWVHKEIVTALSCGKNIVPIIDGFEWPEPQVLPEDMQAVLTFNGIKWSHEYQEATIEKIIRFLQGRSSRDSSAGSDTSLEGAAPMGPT
Calcium-activated potassium channel subunit alpha-1 (Homo sapiens) + Leucine-rich repeat-containing protein 26 (Homo sapiens), sequence (Q2I0M4 whole entry, looked up, one chain of several): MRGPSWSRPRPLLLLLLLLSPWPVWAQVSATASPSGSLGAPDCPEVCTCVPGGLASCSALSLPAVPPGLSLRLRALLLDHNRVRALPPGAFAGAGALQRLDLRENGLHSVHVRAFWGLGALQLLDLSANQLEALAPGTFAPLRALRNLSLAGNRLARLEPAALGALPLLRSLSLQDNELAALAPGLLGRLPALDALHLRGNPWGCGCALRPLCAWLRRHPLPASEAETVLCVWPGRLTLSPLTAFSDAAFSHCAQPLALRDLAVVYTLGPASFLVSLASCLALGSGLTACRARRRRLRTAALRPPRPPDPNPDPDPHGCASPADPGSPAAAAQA

CC(CN1c2ccccc2Sc2ccccc21)N(C)C (stereo not given)
inhibition [1]: -5% (inactive) | inhibition [2]: 3.34% (inactive) | fluorescence ratio [3]: 0.93 (inactive) | nuclear beta-catenin stimulation ([4]; at 10 µM): 0% (inactive) | nuclear beta-catenin stimulation ([4]; stimulation, at 2 µM): -0.4% | insulin secretion stimulation [5]: 7.9% (inactive) | viability decrease [6]: 28.6% (inactive) | tube area decrease [7]: 14.2% (inactive) | GLP1 secretion stimulation [8]: 5.7% (inactive) | inhibition of viability [9]: 76.9% (active) | viability decrease (inhibition) [10]: 110% (active) | viability decrease (inhibition) [11]: 28.8% (inactive) | inhibition [12]: 7.15% (inactive) | red/green cell ratio (normalised) [13]: 0.9 (inactive) | normalised cell number [13, 19]: 1.17 | normalised cell number [13, 20]: 1.05 | z-score [14, 21]: -0.251 (inactive) and 0.0297 (inactive) and -0.48 (inactive) | z-score [14, 22]: -0.152 and -0.842 and 0.0934 | remaining NAD [15]: 10 nM (inactive) | luciferase signal [16]: 144 AU (inactive) | log fold change Tl+ flux (F380Y): 0.2 (active) | log fold change Tl+ flux (F380Y/beta2Delta): 0.393 (active) | log fold change Tl+ flux [17]: -0.00524 (inactive)

CN(C)CCCN1c2ccccc2CCc2ccccc21
nuclear beta-catenin stimulation ([4]; at 10 µM): 0.8% (inactive) | nuclear beta-catenin stimulation ([4]; stimulation, at 2 µM): -0.2% | insulin secretion stimulation [5]: 5.55% (inactive) | viability decrease [6]: 57.9% (active) | tube area decrease [7]: 0.8% (inactive) | GLP1 secretion stimulation [8]: 10% (inactive) | inhibition of viability [9]: 36.7% (inactive) | viability decrease (inhibition) [10]: 70.5% (active) | viability decrease (inhibition) [11]: -1.6% (inactive) | inhibition [12]: 2.5% (inactive) | red/green cell ratio (normalised) [13]: 1.07 (inactive) | normalised cell number [13, 19]: 1.07 | normalised cell number [13, 20]: 1.14 | z-score [14, 21]: -0.849 (inactive) and -0.557 (inactive) | z-score [14, 22]: 0.136 and -0.674 | remaining NAD [15]: 10 nM (inactive) | luciferase signal [16]: 44 AU (inactive) | log fold change Tl+ flux (F380Y): 0.14 (active) | log fold change Tl+ flux (F380Y/beta2Delta): 0.118 (active) | log fold change Tl+ flux [17]: 0.0488 (inactive)

CC(=O)Nc1nnc(S(N)(=O)=O)s1
inhibition [1]: -1.36% (inactive) | inhibition [2]: -2% (inactive) | fluorescence ratio [3]: 0.98 (inactive) | nuclear beta-catenin stimulation ([4]; at 10 µM): 0.1% (inactive) | nuclear beta-catenin stimulation ([4]; stimulation, at 2 µM): -0.2% | insulin secretion stimulation [5]: -1.1% (inactive) | viability decrease [6]: -1.8% (inactive) | tube area decrease [7]: -16.7% (inactive) | GLP1 secretion stimulation [8]: 1.4% (inactive) | inhibition of viability [9]: 1.7% (inactive) | viability decrease (inhibition) [10]: 31.5% (inactive) | viability decrease (inhibition) [11]: 6.2% (inactive) | inhibition [12]: -4.83% (inactive) | red/green cell ratio (normalised) [13]: 1.26 (inactive) | normalised cell number [13, 19]: 0.92 | normalised cell number [13, 20]: 1.17 | z-score [14, 21]: -0.627 (inactive) | z-score [14, 22]: 0.11 | remaining NAD [15]: 10 nM (inactive) | luciferase signal [16]: 44 AU (inactive) | log fold change Tl+ flux (F380Y): 0.0439 (inactive) | log fold change Tl+ flux (F380Y/beta2Delta): 0.0368 (inactive) | log fold change Tl+ flux [17]: -0.0199 (inactive)

CC(C)NCC(O)c1cc(O)cc(O)c1 (stereo not given)
inhibition [1]: -5% (inactive) | inhibition [2]: -4.29% (inactive) | fluorescence ratio [3]: 1.02 (inactive) | nuclear beta-catenin stimulation ([4]; at 10 µM): 1.6% (inactive) | nuclear beta-catenin stimulation ([4]; stimulation, at 2 µM): 0.9% | insulin secretion stimulation [5]: 1.2% (inactive) | viability decrease [6]: 6% (inactive) | tube area decrease [7]: 3.6% (inactive) | GLP1 secretion stimulation [8]: 2.2% (inactive) | inhibition of viability [9]: -11.2% (inactive) | viability decrease (inhibition) [10]: -1.6% (inactive) | viability decrease (inhibition) [11]: -9.9% (inactive) | inhibition [12]: -6.42% (inactive) | red/green cell ratio (normalised) [13]: 1.18 (inactive) | normalised cell number [13, 19]: 1.02 | normalised cell number [13, 20]: 1.2 | fold change [18]: 1.13 (inactive) and 0.914 (inactive) and 0.836 (inactive) | z-score [14, 21]: 0.509 (inactive) | z-score [14, 22]: 0.459 | remaining NAD [15]: 10 nM (inactive) | luciferase signal [16]: 92 AU (inactive) | log fold change Tl+ flux (F380Y): -0.0466 (inactive) | log fold change Tl+ flux (F380Y/beta2Delta): 0.0418 (inactive) | log fold change Tl+ flux [17]: 0.0135 (inactive)

O=C1[C@H](CC[C@H](O)c2ccc(F)cc2)[C@@H](c2ccc(O)cc2)N1c1ccc(F)cc1
inhibition [1]: 2.77% (inactive) | inhibition [2]: 3.75% (inactive) | fluorescence ratio [3]: 0.95 (inactive) | nuclear beta-catenin stimulation ([4]; at 10 µM): 4.5% (inactive) | nuclear beta-catenin stimulation ([4]; stimulation, at 2 µM): -0.4% | insulin secretion stimulation [5]: 6% (inactive) | viability decrease [6]: 20.8% (inactive) | tube area decrease [7]: 19.9% (inactive) | GLP1 secretion stimulation [8]: 7.4% (inactive) | inhibition of viability [9]: 32.6% (inactive) | viability decrease (inhibition) [10]: 10.1% (inactive) | viability decrease (inhibition) [11]: 18% (inactive) | inhibition [12]: -1.06% (inactive) | z-score [14, 21]: -0.744 (inactive) | z-score [14, 22]: 0.307 | remaining NAD [15]: 10 nM (inactive) | luciferase signal [16]: 44 AU (inactive) | log fold change Tl+ flux (F380Y): 0.0275 (inactive) | log fold change Tl+ flux (F380Y/beta2Delta): 0.0773 (inactive) | log fold change Tl+ flux [17]: 0.0312 (inactive)

OCCN1C[C@H](O)[C@@H](O)[C@H](O)[C@H]1CO
inhibition [1]: -1.98% (inactive) | inhibition [2]: -4.72% (inactive) | fluorescence ratio [3]: 0.93 (inactive) | nuclear beta-catenin stimulation ([4]; at 10 µM): -2.3% (inactive) | nuclear beta-catenin stimulation ([4]; stimulation, at 2 µM): -1% | insulin secretion stimulation [5]: 5.4% (inactive) | viability decrease [6]: -1.6% (inactive) | tube area decrease [7]: 0.1% (inactive) | GLP1 secretion stimulation [8]: -1.4% (inactive) | inhibition of viability [9]: 0.6% (inactive) | viability decrease (inhibition) [10]: -1.7% (inactive) | viability decrease (inhibition) [11]: 0.1% (inactive) | inhibition [12]: 6.33% (inactive) | z-score [14, 21]: 0.074 (inactive) | z-score [14, 22]: 0.78 | remaining NAD [15]: 10 nM (inactive) | luciferase signal [16]: 80 AU (inactive) | log fold change Tl+ flux (F380Y): -0.0502 (inactive) | log fold change Tl+ flux (F380Y/beta2Delta): -0.0041 (inactive) | log fold change Tl+ flux [17]: -0.0394 (inactive)

C[C@]12CCC(=O)C=C1CC[C@@H]1[C@@H]2[C@@H](O)C[C@@]2(C)[C@H]1CC[C@]2(O)C(=O)CO
inhibition [1]: 0.45% (inactive) | inhibition [2]: 5.62% (inactive) | fluorescence ratio [3]: 0.93 (inactive) | nuclear beta-catenin stimulation ([4]; at 10 µM): -0.3% (inactive) | nuclear beta-catenin stimulation ([4]; stimulation, at 2 µM): 0.1% | insulin secretion stimulation [5]: 1.1% (inactive) | viability decrease [6]: -18.7% (inactive) | tube area decrease [7]: 9.1% (inactive) | GLP1 secretion stimulation [8]: 1.8% (inactive) | inhibition of viability [9]: -13.9% (inactive) | viability decrease (inhibition) [10]: 14.7% (inactive) | viability decrease (inhibition) [11]: -6.7% (inactive) | inhibition [12]: -14.6% (inactive) | z-score [14, 21]: -0.02 (inactive) and 0.332 (inactive) | z-score [14, 22]: -0.00651 and 1.17 | remaining NAD [15]: 10 nM (inactive) | luciferase signal [16]: 124 AU (inactive) | log fold change Tl+ flux (F380Y): 0.0399 (inactive) | log fold change Tl+ flux (F380Y/beta2Delta): 0.0274 (inactive) | log fold change Tl+ flux [17]: -0.00874 (inactive)
